# Measurements from PubChem BioAssay.
# Calls of active or inactive are those of the source.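 The calls were made as follows, unless noted: active = inhibition of the reporter signal at or above 50%; inactive = inhibition below 50%.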
# Tests used:
# [1] = inhibitors of TNFa-induced NFkB p65 translocation, primary screen, imaging, HUVEC, MLSMR starter and 10KST1 sets (AID 438;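 active = inhibition above 20% together with a positive visual image hit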;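 also: compound added about 3h40 before a 20 min TNFalpha stimulation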;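 as to inhibition: signal is the nuclear over cytoplasmic p65 intensity ratio per well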); settings: HUVEC TNFa-induced p65 nuclear translocation; cell count: measured here: nuclei count (cytotoxicity indicator), at 2.08 µM; inhibition: at 2 µM, stronger effect = higher value, 0% TNFa-plus-vehicle, 100% no-TNFa wells
# [2] = reduction of polyQ htt aggregates in cells – imaging, exon1htt(103Q)mCFP cells, high-content imaging, primary screen (AID 483;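 active = visual image review flags a hit and inhibition of aggregation exceeds 20%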;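 also: compound exposure lasted 3 days before fixation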;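 as to nuclei count: percent of the per-plate median nuclei count of sample wells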); settings: exon1htt(103Q)mCFP cell line, aggregate imaging, at 2 µM; inhibition of aggregation: stronger effect = higher value; nuclei count: measured here: cell count, toxicity
# [3] = endothelial E-selectin expression blockers – imaging, HUVEC, immunofluorescence, MLSMR starter and 10KST1 sets, primary screen (AID 487;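 active = visually confirmed hit in the image check and inhibition above 20%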;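 as to inhibition: signal is fraction of cell area covered by stained E-selectin grains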;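 as to nuclei count: 100% = median nuclei count of all wells on the same plate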); settings: HUVEC TNFalpha-induced E-selectin immunofluorescence imaging, at 2 µM; inhibition: stronger effect = higher value; nuclei count: measured here: cell number, toxicity
# [4] = target: Voltage-gated potassium channel subunit beta-2 (Rattus norvegicus) (UniProt P62483); test: inhibitors of rat Kvbeta2 reductase activity – biochemical, NADPH fluorescence, primary screen (AID 622;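 active = fluorescence slope higher than the sample average by over 3 SD, cut at about -0.22 in these data, passing the limit was not always enough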;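 also: slope of raw intensity against log time taken from 70 to 1610 s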); settings: recombinant KvBeta, 4-cyanobenzaldehyde reduction, at 10 µM, stronger effect = higher value
# Voltage-gated potassium channel subunit beta-2 (Rattus norvegicus), sequence (P62483 whole entry, looked up): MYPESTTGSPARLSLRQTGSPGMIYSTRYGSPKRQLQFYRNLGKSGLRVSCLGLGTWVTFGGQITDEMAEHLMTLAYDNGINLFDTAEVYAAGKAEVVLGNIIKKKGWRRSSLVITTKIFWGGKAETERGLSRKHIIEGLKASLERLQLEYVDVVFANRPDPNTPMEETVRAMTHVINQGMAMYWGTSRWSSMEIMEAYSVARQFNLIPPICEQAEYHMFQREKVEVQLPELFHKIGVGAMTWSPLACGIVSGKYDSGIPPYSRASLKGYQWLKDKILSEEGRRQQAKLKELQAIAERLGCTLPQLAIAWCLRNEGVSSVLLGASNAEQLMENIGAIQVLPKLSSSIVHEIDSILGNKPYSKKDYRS
# [5] = target: Voltage-gated potassium channel subunit beta-2 (Rattus norvegicus) (UniProt P62483); test: enhancers of rat Kvbeta2 NADPH turnover – biochemical, NADPH fluorescence, primary screen (AID 623;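 active = NADPH fluorescence slope more negative than the mean of all samples by about 3 SD, 99.7% confidence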;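 also: fluorescence intensity change per second fitted from 20 to 320 s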); settings: Recombinant KvBeta, NADPH fluorescence decrease slope, 10 min; at 10 µM; stronger effect = lower value
# [6] = target: Alpha-2C adrenergic receptor (Homo sapiens) (UniProt P18825); test: compounds altering alpha2C-coupled GIRK flux – cell-based, HEK293 alpha2C/GIRK1/2, thallium flux, primary screen (AID 624;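 active = fluorescence slope after compound addition differing from the mean of all screened samples at 99.7% confidence, in either direction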;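 also: slope of fluorescence ratio to pre-addition baseline per second over 15 to 24 s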); settings: thallium flux BTC fluorescence, at 10 µM, actives lie on both sides
# Alpha-2C adrenergic receptor (Homo sapiens), sequence (P18825 whole entry, looked up): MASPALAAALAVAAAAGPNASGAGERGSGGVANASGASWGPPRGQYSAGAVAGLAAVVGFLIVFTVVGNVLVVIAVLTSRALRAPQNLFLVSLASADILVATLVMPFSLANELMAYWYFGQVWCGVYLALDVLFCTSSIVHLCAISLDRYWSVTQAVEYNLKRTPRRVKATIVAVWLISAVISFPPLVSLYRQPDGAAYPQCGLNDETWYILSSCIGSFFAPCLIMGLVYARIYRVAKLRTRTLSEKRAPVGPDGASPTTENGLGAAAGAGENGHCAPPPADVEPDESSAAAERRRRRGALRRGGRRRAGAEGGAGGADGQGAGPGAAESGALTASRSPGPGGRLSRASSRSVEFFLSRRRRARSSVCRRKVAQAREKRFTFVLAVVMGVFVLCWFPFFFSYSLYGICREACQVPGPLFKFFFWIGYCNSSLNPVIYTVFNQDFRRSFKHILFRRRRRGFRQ
# [7] = blockers of RIG-like receptor reporter activation – cell-based, Sendai virus stimulus, luciferase, 10K MLSCN set, TLR/RLR signaling modifier project, primary screen (AID 602276;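 active = inhibition at or above 50% at 10 µM; inactive = inhibition below 50%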;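 also: firefly luciferase from ISG56 promoter only with Renilla not read in this screen; 0% = Sendai virus plus DMSO and 100% = medium plus DMSO without virus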); settings: HEK293 RL24 IRF3 luciferase reporter, at 10 µM, stronger effect = higher value
# [8] = TLR3 IRF3 reporter activation blockers – cell-based, poly I:C stimulus, luciferase, 10K MLSCN set, primary screen (AID 602277); settings: HEK293-TLR3 RL24 IRF3 luciferase reporter, at 10 µM, stronger effect = higher value
Compound,cell count [1],inhibition [1],inhibition of aggregation [2],nuclei count [2] [%],nuclei count [3] [%],fluorescence slope [4],NADPH fluorescence slope [5],slope [6],inhibition [7],inhibition [8],inhibition [3]
Cc1cccc(NC(=O)CSc2nnc(-c3ccccc3C)o2)c1,414,0.8% (inactive),-0.2% (inactive),92,116,-0.32 (inactive),-4.9e-05 (inactive),0.00441 (inactive),-55.2% (inactive),-86.9% (inactive),–
COC(=O)CSc1cc(C)nc(NC(C)=O)n1,703,11% (inactive),-16.4% (inactive),98.3,110,-0.586 (inactive),-4.5e-05 (inactive),0.0055 (inactive),6.12% (inactive),17.7% (inactive),-5.3% (inactive)
O=C(Cn1ncc2c(=O)oc3ccccc3c21)NCC1CCCO1 (stereo unspecified),725,6.6% (inactive),-2.2% (inactive),111,125,-0.61 (inactive),-1.2e-05 (inactive),0.0073 (inactive),4.27% (inactive),9.41% (inactive),-40.1% (inactive)
C=COCCNC(=O)Nc1ccc(Cl)c(Cl)c1,387,-7% (inactive),4.5% (inactive),101,119,-0.348 (inactive),-4.7e-05 (inactive),0.00498 (inactive),-35.4% (inactive),-41.6% (inactive),-170% (inactive)
Cc1ccc(-n2cnnn2)c2cccnc12,658,-9.3% (inactive),-7% (inactive),104,102,-0.402 (inactive),-1.4e-05 (inactive),0.00333 (inactive),5.45% (inactive),27.7% (inactive),-17% (inactive)
CCOc1ccc(Nc2nc(Cc3nnc(SCC(N)=O)o3)cs2)cc1,453,6.7% (inactive),-0.8% (inactive),104,154,-0.608 (inactive),-2.2e-05 (inactive),0.00638 (inactive),9.26% (inactive),14% (inactive),–
COc1ccc(-c2nnc(SCC(=O)NC(=O)NCc3ccco3)o2)cc1,417,5.6% (inactive),-7.4% (inactive),102,157,-0.455 (inactive),9.2e-05 (inactive),0.00577 (inactive),18.6% (inactive),24.4% (inactive),–
CC(=O)c1cc(F)c(N2CCN(C(=O)Cc3ccccc3)CC2)cc1C,774,-3.9% (inactive),-30.4% (inactive),84.3,110,-0.493 (inactive),-6.1e-05 (inactive),0.00566 (inactive),3.34% (inactive),0.856% (inactive),-25.8% (inactive)
COc1ccc2nc3oc(C(=O)N4CCCCC4)cc3cc2c1,194,1.8% (inactive),-10.4% (inactive),105,112,-0.0908 (inactive),-2.5e-05 (inactive),0.00338 (inactive),-36.8% (inactive),-132% (inactive),-13.7% (inactive)
COc1ccc(NC(=O)CSc2nnc(-c3ccccc3C)n2C)cc1,661,1.6% (inactive),3.2% (inactive),121,111,-0.422 (inactive),-3.9e-05 (inactive),0.0036 (inactive),5.44% (inactive),28.1% (inactive),81.4% (active)
Cc1nc2sc(C(c3ccco3)N3CCN(c4ccccc4F)CC3)c(O)n2n1 (stereo unspecified),226,-5.9% (inactive),3.8% (inactive),104,114,-0.436 (inactive),-6.1e-06 (inactive),0.00573 (inactive),7.27% (inactive),10.5% (inactive),-0.8% (inactive)
COc1cc2c(cc1NC(=O)COC(=O)Cn1cnc3ccccc31)oc1ccccc12,403,7.7% (inactive),-10.9% (inactive),86.8,110,-0.533 (inactive),-2.6e-05 (inactive),0.00618 (inactive),20.9% (inactive),9.12% (inactive),-2.1% (inactive)
CC(C)OC(=O)CSc1nc2cccnc2n1C1CCCCC1,267,-9.7% (inactive),-18.5% (inactive),78.8,106,-0.592 (inactive),-5.3e-05 (inactive),0.00357 (inactive),11.2% (inactive),17.9% (inactive),-25.1% (inactive)
CCOC(=O)N1CCC(NC(=O)Cn2ncc3c4ccccc4n(C)c3c2=O)CC1,557,-1% (inactive),-0.9% (inactive),98.6,105,-0.28 (inactive),-2.3e-05 (inactive),0.00602 (inactive),14.9% (inactive),26% (inactive),-47.7% (inactive)
